Assay outcomes deposited in PubChem BioAssay by several laboratories.
NPR2 activator: GC-B (human) receptor activation | hit rate 0.11% among 370,000 | activation, % at 10 µM | HEK293-GC-B cells, CNP EC30, cGMP TR-FRET; 0% at EC30 CNP, 100% saturating CNP | P20594;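 active means activation at 10 µM reaching about 35% in either raw or pattern-adjusted values, limit read from the data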
ADAM10 inh: inhibitors of human ADAM10 | O14672 | recombinant ADAM10, EDANS/DABCYL FRET peptide cleavage, 3 h | inhibition, % at 7 µM | hit rate 0.62% among 370,000 | AID 720582;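 active means inhibition above a per-campaign cutoff equal to the mean of compounds falling between control-based bounds plus 3 SD, cut at about 20% in these data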
FAS TE block: FAS thioesterase (human) inhibition | inhibition, % at 15 µM | AID 602261 | P49327 | hit rate 0.67% among 360,000 | recombinant FAS-TE, OMFH fluorogenic substrate, fluorescence endpoint;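 active means compounds whose normalised, plate-corrected inhibition of enzyme fluorescence in the single-dose primary screen is 50% or more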
Target sequence (P49327 whole entry, looked up): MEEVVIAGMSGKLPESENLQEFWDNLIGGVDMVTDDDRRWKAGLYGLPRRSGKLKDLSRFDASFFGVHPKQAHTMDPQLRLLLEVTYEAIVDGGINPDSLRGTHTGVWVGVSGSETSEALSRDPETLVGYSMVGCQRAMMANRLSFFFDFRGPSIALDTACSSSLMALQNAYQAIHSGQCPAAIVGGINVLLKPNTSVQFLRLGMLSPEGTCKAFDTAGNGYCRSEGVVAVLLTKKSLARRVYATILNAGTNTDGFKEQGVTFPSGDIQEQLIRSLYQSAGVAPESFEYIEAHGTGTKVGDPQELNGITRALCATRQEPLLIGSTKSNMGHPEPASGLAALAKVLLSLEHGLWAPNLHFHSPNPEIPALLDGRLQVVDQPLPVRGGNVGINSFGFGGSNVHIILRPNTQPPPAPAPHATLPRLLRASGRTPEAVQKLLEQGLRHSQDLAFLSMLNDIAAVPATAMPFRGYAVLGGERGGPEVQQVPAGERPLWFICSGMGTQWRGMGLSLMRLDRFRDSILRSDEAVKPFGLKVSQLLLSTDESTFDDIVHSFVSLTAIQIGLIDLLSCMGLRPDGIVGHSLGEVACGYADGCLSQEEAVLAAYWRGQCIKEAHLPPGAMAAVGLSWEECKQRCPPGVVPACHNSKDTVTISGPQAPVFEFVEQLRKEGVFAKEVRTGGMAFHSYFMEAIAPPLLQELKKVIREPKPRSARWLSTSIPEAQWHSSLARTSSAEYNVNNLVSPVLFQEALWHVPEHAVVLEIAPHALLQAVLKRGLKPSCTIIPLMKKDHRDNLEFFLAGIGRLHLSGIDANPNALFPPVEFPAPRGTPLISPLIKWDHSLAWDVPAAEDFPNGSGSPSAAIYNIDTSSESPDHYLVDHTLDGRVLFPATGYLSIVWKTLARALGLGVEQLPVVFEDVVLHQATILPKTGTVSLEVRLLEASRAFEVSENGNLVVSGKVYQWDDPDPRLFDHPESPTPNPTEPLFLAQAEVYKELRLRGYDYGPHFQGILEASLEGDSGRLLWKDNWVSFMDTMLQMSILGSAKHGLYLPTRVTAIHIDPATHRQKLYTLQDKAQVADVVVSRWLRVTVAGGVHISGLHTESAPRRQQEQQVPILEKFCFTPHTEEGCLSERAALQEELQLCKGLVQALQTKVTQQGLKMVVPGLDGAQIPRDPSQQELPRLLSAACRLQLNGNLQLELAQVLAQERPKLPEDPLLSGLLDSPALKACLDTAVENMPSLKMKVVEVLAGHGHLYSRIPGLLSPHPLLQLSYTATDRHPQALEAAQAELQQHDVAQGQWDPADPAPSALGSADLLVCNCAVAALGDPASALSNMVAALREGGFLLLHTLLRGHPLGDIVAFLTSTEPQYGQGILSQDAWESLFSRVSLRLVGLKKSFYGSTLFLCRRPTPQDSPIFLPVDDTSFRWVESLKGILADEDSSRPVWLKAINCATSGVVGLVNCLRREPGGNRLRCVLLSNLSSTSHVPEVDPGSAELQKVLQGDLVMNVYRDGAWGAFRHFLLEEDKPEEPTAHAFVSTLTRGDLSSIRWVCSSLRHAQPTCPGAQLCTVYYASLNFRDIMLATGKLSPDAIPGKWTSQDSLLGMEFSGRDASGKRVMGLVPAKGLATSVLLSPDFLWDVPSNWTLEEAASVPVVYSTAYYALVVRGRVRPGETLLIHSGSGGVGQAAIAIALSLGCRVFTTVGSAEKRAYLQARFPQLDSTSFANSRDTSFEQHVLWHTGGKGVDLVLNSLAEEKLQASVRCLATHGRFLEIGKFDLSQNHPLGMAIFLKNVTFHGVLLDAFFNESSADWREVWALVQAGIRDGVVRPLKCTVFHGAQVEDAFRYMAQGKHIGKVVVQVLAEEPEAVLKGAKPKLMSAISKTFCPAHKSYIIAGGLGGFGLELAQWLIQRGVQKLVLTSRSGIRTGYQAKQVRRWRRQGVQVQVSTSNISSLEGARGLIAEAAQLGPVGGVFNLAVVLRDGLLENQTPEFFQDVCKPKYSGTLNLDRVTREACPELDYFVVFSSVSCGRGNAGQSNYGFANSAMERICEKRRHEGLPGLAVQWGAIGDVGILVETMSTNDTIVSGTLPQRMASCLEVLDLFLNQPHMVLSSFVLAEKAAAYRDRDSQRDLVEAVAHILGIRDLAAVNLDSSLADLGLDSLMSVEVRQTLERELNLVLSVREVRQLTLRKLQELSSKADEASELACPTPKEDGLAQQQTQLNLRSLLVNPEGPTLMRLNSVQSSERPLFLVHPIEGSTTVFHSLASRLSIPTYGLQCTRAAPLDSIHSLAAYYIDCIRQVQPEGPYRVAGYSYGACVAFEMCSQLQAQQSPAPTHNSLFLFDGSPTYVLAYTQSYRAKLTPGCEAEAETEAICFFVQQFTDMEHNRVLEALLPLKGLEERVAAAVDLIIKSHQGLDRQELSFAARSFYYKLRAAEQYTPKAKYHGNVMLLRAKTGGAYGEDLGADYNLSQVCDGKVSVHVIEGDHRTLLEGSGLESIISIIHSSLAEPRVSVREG
GC-A act: GC-A (human) enzyme activation; P16066; HEK293 GC-A cells, cGMP TR-FRET, EC30 ANP; 0% at EC30 ANP, 100% saturating ANP; hit rate 0.14% among 370,000; activation, % at 10 µM; AID 1671463; in the data active means activation above about 40%
ADAM17 inh: inhibits human ADAM17. inhibition, % at 6.95 µM. P78536. hit rate 0.83% among 370,000. AID 720648. recombinant ADAM17, EDANS/DABCYL FRET peptide cleavage;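 active means inhibition above the mean of compounds lying between control limits plus 3 SD, set per campaign, cut at about 8.5% in these data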
ADAM10 confirm: human ADAM10 inhibition, confirmation; shares compounds with ADAM10 inh; ADAM10 QFRET peptide cleavage, EDANS fluorescence; inhibition, % at 6.95 µM; AID 743208; hit rate 1% among 2,100;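 active means inhibition above about 20% chosen separately for each screening run, limit read from the data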
ADAM17 counter: counter-screen for ADAM10 exosite inhibitors: inhibitors of human ADAM17. hit rate 0.5% among 2,100. ADAM17 QFRET peptide cleavage, EDANS fluorescence. AID 743214. inhibition, % at 6.95 µM. shares compounds with ADAM10 inh;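 active means mean triplicate inhibition above the solvent-only control wells' mean plus 3 SD, cut at about 12% in these data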
ADAM10 counter: inhibits human ADAM10 in ADAM17 exosite counter-screen; hit rate 47% among 2,900; shares compounds with ADAM17 inh; inhibition, % at 6.95 µM; recombinant ADAM10, EDANS/DABCYL FRET peptide cleavage, 3 h;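 active means mean inhibition over the triplicate runs exceeds the activity threshold set in the earlier primary screen, cut at about 20% in these data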
ADAM17 confirm: human ADAM17 inhibition, confirmation | hit rate 65% among 2,900 | shares compounds with ADAM17 inh | recombinant ADAM17, EDANS/DABCYL QFRET peptide cleavage | inhibition, % at 6.95 µM;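 active means mean inhibition across replicates above the hit cutoff set in the primary screen, cut at about 8.5% in these data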
Each line names hits and unclear results; the compound was inactive in the other large screens (follow-up assays come after a bar, where shown); ! = repeats disagree. An excerpt weighted towards active compounds, which were near 2% of everything screened.

COC(=O)C1CCCN(C(=O)C2CCN(S(=O)(=O)c3ccccc3[N+](=O)[O-])CC2)C1 (centres undefined)	none (no result: FAS TE block)
COC(=O)[C@]12C[C@H](CC(=O)N3CCN(C(=O)c4ccco4)CC3)C(=O)N(Cc3cccc4ccccc34)C1=C[C@H](C(C)(C)C)O[C@@H]2C	none (no result: FAS TE block)
Cc1ccc(-c2cc(C(=O)NN=Cc3ccc(-c4ccccc4)cc3)[nH]n2)cc1C	none (no result: FAS TE block)
COC(=O)[C@]12C[C@H](CC(=O)NCc3cccc(C(F)(F)F)c3)C(=O)N(Cc3ccco3)C1=C[C@H](C(C)C)O[C@@H]2C1CC1	ADAM10 inh 24, ADAM17 inh 12 (no result: FAS TE block) | ADAM10 confirm inactive | ADAM17 counter inactive | ADAM10 counter 49 | ADAM17 confirm 24
CCOc1ccc(-c2[nH]ncc2Oc2ccccc2OC)c(O)c1	ADAM10 inh 21, ADAM17 inh 9.6 | ADAM10 confirm inactive | ADAM17 counter inactive | ADAM10 counter 30 | ADAM17 confirm 15
C=C(C)COc1ccc(-c2[nH]ncc2-c2ccccc2OC)c(O)c1	ADAM10 inh 29, ADAM17 inh 18 | ADAM10 confirm inactive | ADAM17 counter inactive | ADAM10 counter 37 | ADAM17 confirm 19
O=C(Cc1ccccc1)Nc1ncnc2c1C(c1ccccc1)c1c(ccc3ccccc13)O2 (centres undefined)	none
CCCC(=O)N1CCC[C@]2(CC[C@H](CCC(C)=O)O2)C1	none (no result: FAS TE block)
O=C(Nc1nc2cc3c(cc2s1)OCCO3)c1cccc(N2C(=O)CCC2=O)c1	none
Cc1nnc(SCC(=O)Nc2cccc(S(=O)(=O)N3CCCCC3)c2)s1	none
CC1(C)C([N+](=O)[O-])C(c2ccc(F)cc2)NC(c2ccc(F)cc2)C1[N+](=O)[O-] (centres undefined)	none
O=C(Nc1cccc2ccccc12)c1ccc(OC(=S)N2CCOCC2)cc1	ADAM10 inh 21.3, ADAM17 inh 9.7 | ADAM10 confirm inactive | ADAM17 counter inactive | ADAM10 counter inactive | ADAM17 confirm 11.3
COc1ccc(NS(=O)(=O)c2cccc(N/C(=N\S(=O)(=O)c3ccccc3)c3ccc(F)cc3)c2)cc1	ADAM10 inh 21.3, ADAM17 inh 8.7 | ADAM10 confirm inactive | ADAM17 counter inactive | ADAM10 counter 23.7 | ADAM17 confirm 15.3
CCOC(=O)C1=NOC(C(=O)NCCO)(C(=O)C2CC2)C1 (centres undefined)	none (no result: FAS TE block)
Cc1cc(C)c(-c2cc(NC(=O)COC(=O)c3ccc(C#N)cc3)n(-c3ccccc3)n2)cc1C	ADAM10 inh 22.5, ADAM17 inh 9.1 | ADAM10 confirm inactive | ADAM17 counter inactive | ADAM10 counter 22.3 | ADAM17 confirm 13.0
Cc1ccc(Nc2nnc(SCC(=O)Nc3cccc(S(=O)(=O)N4CCCCC4)c3)s2)cc1	ADAM10 inh 26.6, ADAM17 inh 10.8 | ADAM10 confirm inactive | ADAM17 counter inactive | ADAM10 counter 29.6 | ADAM17 confirm 17.1
O=C(O)/C=C/C(=O)Nc1ccc(Oc2ccccc2)cc1	none
Cc1ccccc1NC(=S)NCCC(c1ccccc1)c1ccccc1	ADAM10 inh 36.6, ADAM17 inh 15.8 | ADAM10 confirm inactive | ADAM17 counter inactive | ADAM10 counter inactive | ADAM17 confirm inactive
CCn1cnc2c1c(=O)n(Cc1nnc3n1-c1ccccc1SC3)c(=O)n2Cc1ccccc1	none
Cc1ccc(C(=O)OCc2ccc3c(c2)OCO3)cc1S(=O)(=O)N1CCCCC1	ADAM10 inh 20.8, ADAM17 inh 13.0 | ADAM10 confirm inactive | ADAM17 counter inactive | ADAM10 counter inactive | ADAM17 confirm 9.4
COCCN=c1scc(-c2cc(OC)ccc2OC)n1/N=C/c1c[nH]c2ccccc12	ADAM10 inh 20, ADAM17 inh 11 | ADAM10 confirm inactive | ADAM17 counter inactive | ADAM10 counter inactive | ADAM17 confirm 12
